# Source: PubChem BioAssay (Paczesny and Yang Labs, IUPUI and University of Michigan)
# ST2 IL33 inh: inhibitors of human ST2 (IL1RL1) binding to IL-33; AlphaLISA ST2-Fc/biotin-IL-33 interaction, 1 h; inhibition, % for hits at 17 µM; 78,000 compounds, 2.3% hits; in the data active means inhibition above about 30%
# Target sequence (Q01638 whole entry, looked up): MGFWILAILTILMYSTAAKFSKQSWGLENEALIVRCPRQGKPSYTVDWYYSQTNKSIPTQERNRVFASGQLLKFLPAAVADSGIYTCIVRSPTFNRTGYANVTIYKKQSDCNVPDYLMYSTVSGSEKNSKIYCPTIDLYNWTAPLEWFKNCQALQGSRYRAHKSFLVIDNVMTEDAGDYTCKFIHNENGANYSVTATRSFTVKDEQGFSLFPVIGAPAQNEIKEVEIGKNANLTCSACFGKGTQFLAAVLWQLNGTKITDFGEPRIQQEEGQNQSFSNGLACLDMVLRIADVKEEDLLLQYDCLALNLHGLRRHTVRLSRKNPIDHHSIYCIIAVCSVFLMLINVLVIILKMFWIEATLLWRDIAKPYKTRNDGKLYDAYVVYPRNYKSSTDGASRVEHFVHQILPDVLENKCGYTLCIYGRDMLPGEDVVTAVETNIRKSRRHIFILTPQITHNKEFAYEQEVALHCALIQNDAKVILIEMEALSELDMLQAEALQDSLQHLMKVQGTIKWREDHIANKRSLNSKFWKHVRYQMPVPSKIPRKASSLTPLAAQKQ
# An asterisk follows results filed as active; i = inactive; ! = a repeat was not active. The full list was thinned out, with hits kept by preference.
SMILES,ST2 IL33 inh
O=C(N[C@H]1CCN2C(=O)c3ccccc3NC(=O)[C@H]12)C1CCCC1,i
CC(=O)c1ccc(OC(=O)c2cc3cc(Br)ccc3oc2=O)cc1,i
O=C(Cn1c(=O)n(-c2ccccc2)c(=O)c2sccc21)OCc1ccccc1,i
COc1cc(Br)c(Br)c(C=Nc2ccc(F)cc2)c1O,i
O=C(Nc1ccc2c(c1)OCO2)c1ccc(=O)n(Cc2ccc(Cl)cc2)c1,i
CCNS(=O)(=O)c1ccc(OC)c(OC)c1,i
COc1ccc(NC(=O)c2ccc([N+](=O)[O-])cc2)c(OC)c1,i
Cc1c(Br)c([N+](=O)[O-])nn1CC(=O)Nc1ccc(S(N)(=O)=O)cc1,i
Cc1cc(C)n(-c2ccc(C(=O)N3CCCC(N(C)C)CC3)cc2)n1 (stereo not given),i
Oc1c(Br)cc(Br)cc1C=Nc1ccccc1F,i
COc1ccc(N2CC(NC(=O)c3ccco3)CC2=O)cc1 (stereo not given),i
O=c1cc(-c2ccc(O)c(O)c2)oc2ccc(O)cc12,i
COc1ccccc1N1CCN(Cc2cc(I)c(O)c(OC)c2)CC1,i
COc1ccc(C2=N/C(=C\c3cccc(OC)c3OC)C(=O)O2)cc1[N+](=O)[O-],i
Cc1ccc(Nc2cc(C)nc(Nc3ccc(NC(=O)C4CCCCC4)cc3)n2)cc1,30.0%*
O=C(Nc1ccc(O)cc1)c1cc2ccccn2n1,i
CCOC(=O)C(C)Sc1nc2c(c(=O)n1-c1ccc(Cl)cc1)SCC2 (stereo not given),i
O=C1Nc2ccccc2N(O)N1c1ccc([N+](=O)[O-])cc1,i
Cc1ccc(C)c(S(=O)(=O)N=C2C=C(Br)C(=O)c3ccccc32)c1,34.0%*
Cc1cc(C(F)(F)F)c(C#N)c(SCC(N)=O)n1,i
C#CC1(NC(=O)C2CCN(CCOC)C2)CCCCC1 (stereo not given),i
CN(C)/C(=C1/c2cc([N+](=O)[O-])ccc2-c2c1cc([N+](=O)[O-])cc2[N+](=O)[O-])N1CCOCC1,79.0%*
COc1ccc(-c2ncc(Cl)cn2)c2ccc(C)nc12,i
CC(=O)NC(=O)c1cc2ccccc2oc1=Nc1ccc(F)cc1,i
N#CC1CC(c2ccccc2)=NN1c1ccccc1 (stereo not given),96.0%*
SMILES,ST2 IL33 inh
O=C(CN(Cc1ccccc1)S(=O)(=O)c1cc(Cl)ccc1Cl)NCc1cccnc1,i
COc1cccc(C2c3[nH]c4ccccc4c3CCN2C(=O)C2=CCCC2)c1OC (stereo not given),i
Cc1ccc(Cl)cc1NS(=O)(=O)c1ccc2[nH]c(=O)c(=O)[nH]c2c1,i
CNc1nc(C(=O)N2CCC(N3CCCC3=O)CC2)cs1,i
Cc1ccc(-c2nc(N(C)Cc3nccn3C)ncc2-c2ccc(N)nc2)cc1,i
Cc1ccc2nc(-c3cccc(N=Cc4cccc([N+](=O)[O-])c4O)c3)oc2c1,i
Cc1cc(C)cc(N(C(=O)c2c(F)cccc2Cl)C2C=CS(=O)(=O)C2)c1 (stereo not given),i
O=[N+]([O-])c1cccc(-c2noc([C@@H]3C[C@@H](O)CN3Cc3cccs3)n2)c1,61.0%*
Cc1c(Cl)cccc1N=Cc1nc(-c2ccc(Cl)cc2)oc1O,33.0%*
Cc1cc(-c2ccc(C)o2)c(C#N)c(SCC(N)=O)n1,i
CCc1ccc(-c2cn3c(C(=O)N4[C@@H]5CC[C@H]4CNC(=O)C5)csc3n2)cc1,36.0%*
COc1cccc(Nc2nc(-c3ccc(F)cc3)cs2)c1,i
CCOc1cc(C2CC(=O)NC(SCc3cccc4ccccc34)=C2C#N)ccc1O (stereo not given),i
Cc1cc(C)n(CCC(=O)NCCc2c[nH]c3ccccc23)c(=O)n1,i
O=C(/C=C/c1ccccc1)CC(O)CCc1ccccc1 (stereo not given),i
CC(=O)c1c(C)nn(CC(=O)Nc2ccnn2C2CCCCC2)c1C,i
Oc1cc(O)cc(/C=C/c2ccc(O)c(O)c2)c1,33.0%*
CS(=O)(=O)NC1CCN(c2nccc(CCC(F)(F)F)n2)CC1,i
Cc1c(C(=O)NC2CCC(C)CC2)oc2ccc(S(=O)(=O)N3CCCC3)cc12 (stereo not given),i
COc1ccc(NC2(C(=O)N3[C@@H]4CC[C@H]3CNC(=O)C4)CCCC2)cc1,i
O=C(NCc1ccncc1)C(=O)Nc1cccc(F)c1,i
Cc1cc(C(=O)N2CCC3(CCCN(Cc4ccc(F)c(F)c4)C3)C2)no1 (stereo not given),i
CCC1CN2CCc3cc(OC)c(OC)cc3C2CC1CC1=NCCc2cc(OC)c(OC)cc21 (stereo not given),i
O=C(c1ccccc1Cl)N1CCN=C1SCc1ccccc1F,i
Cc1ccsc1CN(C)Cc1coc2ccccc2c1=O,i
SMILES,ST2 IL33 inh
O=C(C1CCN(S(=O)(=O)c2cccs2)CC1)N1CCC(Cc2ccccc2)CC1,i
COCCOC(=O)C1=C(C)NC(=O)NC1c1ccccc1O (stereo not given),i
O=C(CCCn1c(=O)c2sccc2n(Cc2ccc(F)cc2)c1=O)NCc1ccco1,30.0%*!
N#C/C(=C/c1ccccc1Cl)c1nc(-c2ccccc2)cs1,65.0%*
Nc1ccc(Nc2ccccc2)c(Cl)c1,44.0%*
O=C1NC(=O)/C(=C/c2ccc(-c3cccc(Cl)c3Cl)o2)N1,i
CC1(C)CC(=O)C2=C(C1)Nc1sc(C#N)c(N)c1C2c1ccccc1 (stereo not given),33.0%*
CC(=O)c1ccc(NC(=O)O[C@@H]2CO[C@H]3[C@@H]2OC[C@@H]3NC(=O)C2CCC2)cc1,i
CCCCOC(=O)Nc1ccccc1C(=O)N1CCCCC1,i
COc1ccc(CC2CN(S(=O)(=O)c3cccs3)CCO2)cc1 (stereo not given),i
CC(=O)Nc1ccc(C(=O)CSc2n[nH]c(-c3ccco3)n2)cc1,i
CCN(CC)C(=O)c1ccc2c(Cl)c3c(nc2c1)CCCC3,i
CCc1nc(CN2CCCC(CCC(=O)Nc3ccc(OC)c(Cl)c3)C2)c(C)[nH]1 (stereo not given),i
Cc1ccccc1OCCCCN1CCCCC1,i
c1ccc(Sc2c(-c3ccccc3)nc3ncccn23)cc1,i
O=C1c2ccccc2C(O)(Cc2ccccc2)N1Cc1cccnc1 (stereo not given),i
CCOc1ccccc1NC(=O)c1cc2cc3ccc(OC)cc3nc2o1,i
CC(=O)Nc1ccc(N=Cc2nc(-c3ccc(Cl)cc3)oc2O)cc1,33.0%*
Cc1ccc(-c2noc(CCC(=O)NCCCN3CC(C)CC(C)C3)n2)cc1 (stereo not given),i
COCC(=O)NCCCc1nc2ccccc2[nH]1,i
Oc1ccccc1-c1nc2ccccc2[nH]1,i
O=C(Nc1nc(-c2cc3ccccc3oc2=O)cs1)c1ccccc1Br,i
OC1(c2ccccc2)CCN(Cc2cnc3c(-c4ccccc4)cnn3c2)CC1,33.0%*
COc1ccccc1N1CCN(c2ncnc3sc(C(=O)O)c(C)c23)CC1,40.0%*!
CCOCCCN1CC(C(=O)NC2CCCCC2)CC1=O (stereo not given),i
CCOC(=O)N1CCN(Cc2cc(C)ccc2C)CC1,i
CC(C)(C)CC(=O)Nc1ccc(Nc2ccccc2)cc1,33.0%*
COc1cc(NC(=O)NC[C@H]2O[C@@H](CO)[C@@H](O)[C@H]2N2CCN(c3cccc(C(F)(F)F)c3)CC2)cc(OC)c1,86.0%*
